Most compounds without a hit are left out; they make up all but 19% or so of the library.
DT40 TDP1 CPT = growth inhibition of DT40 Tdp1-/-;hTDP1 cells with camptothecin (screen for TDP1 inhibitors); chicken DT40 Tdp1-/-;hTDP1 cells + 20 nM CPT, ATP luminescence, 48 h; Potency, µM (series often up to 46.2 µM), hits mostly inhibitors; actives 12% (n = 420,000); AID 686979; also: nearly all actives have a fitted effect of over 55% in size
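Chicken DT40 Tdp1-/- cells stably complemented with human TDP1 were seeded at 400 cells/well in medium containing 20 nM camptothecin, exposed to pin-transferred compounds, and grown at 37 °C for at least 48 hr. Viability was read as ATP luminescence.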
TDP1 cell noCPT = qHTS for Inhibitors of human tyrosyl-DNA phosphodiesterase 1 (TDP1): qHTS in cells in absence of CPT; DT40 Tdp1-/- hTDP1 cells, no CPT, ATP luminescence, 48 h; AID 686978, 2013; actives 15% (n = 420,000); Potency, µM (series often up to 46.2 µM), actives largely listed as inhibitors; also: nearly all actives have a fitted effect of over 55% in size
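Compound effects on proliferation are scored in DT40 Tdp1-/-;hTDP1 cells in the absence of CPT. ATP levels (CellTiter-Glo luminescence) are recorded after a ≥48 hr, 37 °C incubation.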
HT1080NT lethal = kills 2HG-producing HT-1080-NT fibrosarcoma cells; Potency, µM (titrated, usually from 46.1 µM), actives largely listed as cytotoxic; actives 1.6% (n = 360,000); HT-1080-NT fibrosarcoma viability, CellTiter-Glo ATP luminescence, 48 h;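 also: NT is the 2HG producing partner of a matched IDH1 knockdown line; nearly all actives have a fitted effect of over 55% in size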
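Fibrosarcoma NT cells, 750 per well in 5% FBS RPMI, were exposed to compound for 48 hours. Viability: CellTiter-Glo luminescence.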
IL1B secr inh = inflammasome signaling inhibition, IL-1 beta readout | actives 4.7% (n = 360,000) | activity change, % at 57.5 µM | AID 743279 | THP-1 LPS/ATP IL-1B secretion, AlphaLISA, 16 h; stronger effect = lower value; in the data active = activity change below about -50%; inconclusive = mostly about -30% to -49%
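THP-1 cells pretreated 1 hr with compounds (up to 57.5 uM final), then stimulated with LPS (250 ng/mL final) plus ATP (1.25 mM final); secreted IL-1B measured by AlphaLISA after 16 hr, decreased signal indicating inhibition.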
HT1080 IDH1KD tx = kills HT-1080 cells with IDH1 knockdown; HT-1080 IDH1 knockdown viability, ATP luminescence, 48 h; Potency, µM (series often up to 46.1 µM), actives largely listed as cytotoxic; actives 2% (n = 360,000); AID 686971
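Knockdown cells (IDH1KD HT-1080) received compounds 2 h after plating at 750 cells/well and were kept 48 h at 37 °C in 5% FBS RPMI. A CellTiter-Glo luminescence read gave % activity for curve fitting.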
Hits are given with their value; - = inactive; ? = inconclusive; . = no result given; [ ] = dose if it differs, or a comment. Unless noted, calls follow the shape of the dose curve; as a rule, active = well fitted curve in the direction sought with a large enough effect; inconclusive = small, poorly fitted or top-dose-only effect, or another doubt; inactive = no such curve, though single readings can be large; an effect the other way counts as inactive or inconclusive.

SMILES | DT40 TDP1 CPT | TDP1 cell noCPT | HT1080NT lethal | IL1B secr inh | HT1080 IDH1KD tx
C[C@H](CO)N1C[C@H](C)[C@@H](CN(C)S(=O)(=O)c2cn(C)cn2)Oc2ccc(NC(=O)Cc3ccccc3)cc2C1=O | - | - | - | - | -
COc1cccc(C2C3CN(C)CC=C3C(C#N)=C(N)C2(C#N)C#N)c1OC (stereo not drawn) | - | - | - | - | -
Cc1nc(=O)c(-c2ccccc2)c(C)n1-c1ccccc1O | - | - | - | - | -
Nc1ccc(S(=O)(=O)NC2(C(F)(F)F)NC(=O)N(c3cccc(Cl)c3)C2=O)cc1 (stereo not drawn) | - | - | . | . | .
CCOC(=O)C1(CCCc2ccccc2)CCN(C(=O)Cn2nc(C)nc2C)CC1 | 23.1µM | ? | - | - | -
COc1ccccc1Nc1nc(-c2ccccc2Cl)c2cc(Br)ccc2n1 | 3.7µM | 2.3µM | . | . | .
COc1ccccc1/C=C/C=N/N1CCN(Cc2ccc(Cl)cc2)CC1 | ? | ? | - | ? | ?
CC(NC(=O)Cc1ccsc1)c1ccc(Cl)cc1Cl (stereo not drawn) | - | - | - | - | -
COc1ccc(OC)c(CNC(=O)C(C)n2nc(C)c3c(C)n(-c4ccccc4)nc3c2=O)c1 (stereo not drawn) | - | - | - | - | -
C=CCOC(=O)C1=C(C)Nc2nnnn2C1c1ccc(OC)cc1OC (stereo not drawn) | - | - | - | - | -
O=C1c2ccccc2C(Nc2cccnc2)N1Cc1ccc2c(c1)OCO2 (stereo not drawn) | - | - | - | - | -
O=C(Nc1ccc(Cl)c(Cl)c1)Nc1nccs1 | 2.06µM | 0.82µM | ? | - | ?
O=S(=O)(O)c1ccc(Nc2ncnc3c2ncn3[C@@H]2O[C@H](CO)[C@@H](O)[C@H]2O)cc1 | - | - | . | . | .
CCOc1cccc(N)c1 | - | - | - | - | -
COc1ccc(C2C=C(c3ccccc3)Nc3nc(NS(=O)(=O)c4ccc(C)cc4)nn32)cc1 (stereo not drawn) | - | - | . | . | .
CC(C)C(c1nnnn1C1CCCCC1)N1CCc2ccccc2C1 (stereo not drawn) | - | ? | ? | -78.5 | -
COc1ccc(OC)c(N(CC(=O)NCCSCc2ccc(C)cc2)S(C)(=O)=O)c1 | - | ? | - | -62 | -
Cc1cc(C)c2c(CN3CCN(C/C=C/c4ccccc4)CC3)cc(=O)oc2c1 | 29µM | ? | ? | ? | ?
CCOC(=O)C1=C(CSc2nc(C)cc(C)c2C#N)OC(N)=C(C#N)C1c1ccccc1 (stereo not drawn) | ? | 23µM | - | - | -
CC(=O)N1c2ccc(S(=O)(=O)N3CCCC(C(=O)N4CCC(C)CC4)C3)cc2CC1C (stereo not drawn) | 21µM | 16µM | - | - | -
C#CCN1C=C(C(=O)OCC)C(C)NS1(=O)=O (stereo not drawn) | - | - | - | - | -
CCn1c(COc2ccccc2C)nnc1SCC(=O)N1CCN(c2ccccc2)CC1 | ? | 23.1µM | ? | - | -
Cc1cc[n+](CC(=O)Nc2nc3ccccc3s2)cc1 | - | - | - | - | -
O=C(CSc1n[nH]c(-c2ccccc2)n1)c1ccccc1 | ? | ? | ? | - | -
COc1cc(Cl)c(NS(=O)(=O)c2ccc(-c3ccc(=O)[nH]n3)o2)c(OC)c1 | - | - | - | - | -
SMILES | DT40 TDP1 CPT | TDP1 cell noCPT | HT1080NT lethal | IL1B secr inh | HT1080 IDH1KD tx
CCCCn1c(N)c(N(CC(C)C)C(=O)c2cccc(-n3cnnn3)c2)c(=O)[nH]c1=O | - | - | - | - | -
CC(C)Oc1ccc(CNC(=O)CCCn2c(=O)c3cccn3c3cccnc32)cc1 | 26µM | 16µM | . | . | .
O=C(COC(=O)Cc1ccc(Cl)c(Cl)c1)NCCc1ccccc1 | - | - | - | - | -
CC(=O)O[C@H]1CC(C)(C)C(=C=C/C(C)=C/C=C/C(C)=C/C=C/C=C(C)/C=C/C=C(\C)C(=O)C[C@@]23O[C@]2(C)C[C@@H](O)CC3(C)C)[C@](C)(O)C1 | 26µM | ? | - | -63 | -
Cc1ccc(NC(=O)C2CCCN2S(=O)(=O)c2ccc3nc(-c4ccccc4)[nH]c3c2)cc1F (stereo not drawn) | 18µM | 10µM | . | . | .
Cc1csc(NC(=O)Nc2cccc(Cl)c2)n1 | ? | 23µM | - | - | -
CCCn1nc(C(=O)OCC(=O)Nc2ccc(C)cc2)c2ccccc2c1=O | - | - | - | - | -
CC(=O)/C(N=Nc1cc2c(c([N+](=O)[O-])c1C)C(C)(C)CC2(C)C)=C(\C)O | ? | 18µM | - | - | -
Cc1ccc(S(=O)(=O)N2CCC(C(=O)NNS(=O)(=O)c3ccc(Cl)cc3)CC2)cc1 | - | - | - | - | -
CCOC(=O)Nc1ccc2c(c1)N(C(=O)CN)c1ccccc1CC2 | ? | ? | - | -63 | -
O=c1oc(Cc2ccccc2)nc2ccccc12 | - | - | - | - | -
CC(C)N1CC2(CC(c3ccccc3C(F)(F)F)=NO2)CN1C(=O)c1ccc(C(C)(C)C)cc1 (stereo not drawn) | 16µM | 21µM | - | - | -
COc1cccc(NC(=O)[C@@H]2CCCN2S(=O)(=O)c2cccc3cccnc23)c1 | ? | ? | - | - | -
COc1cccc(C(=O)NCC(c2ccc(N(C)C)cc2)N2CCOCC2)c1OC (stereo not drawn) | 15µM | 16µM | . | . | .
CC1(C(=O)Nc2cnc3ccccc3c2)CCN1Cc1ccc2ccccc2c1 (stereo not drawn) | 15µM | ? | ? | - | ?
O=C(Nc1ccc([N+](=O)[O-])cc1)N1CCCCC1 | - | - | - | - | -
O=C(Nc1ccc(C(F)(F)F)cc1)C1CCCN1S(=O)(=O)c1cccc2cccnc12 (stereo not drawn) | ? | 23µM | ? | - | ?
COc1ccc(Nc2nc3c(C)cccc3cc2C#N)c(OC)c1 | - | - | - | - | -
COc1cc(CC(=O)Nc2ccc3nc(C)sc3c2)cc(OC)c1OC | - | ? | - | - | -
Clc1cccc(Cl)c1CSc1nnc(-c2sccc2-n2cccc2)o1 | ? | ? | - | - | -
Cc1cccc(Cn2cc3c(=O)n(CC(=O)Nc4ccc(C)c(F)c4)nc-3c3cc(F)ccc32)c1 | - | - | . | . | .
O=[N+]([O-])c1cccc(S(=O)(=O)N2CCCCC2c2cccnc2)c1 (stereo not drawn) | 20.6µM | ? | - | - | -
Cc1ccc(F)c(S(=O)(=O)NC(=O)C2(C)CCN2C(=O)C/C=C/c2ccccc2)c1 (stereo not drawn) | - | - | - | - | -
COc1ccc(Nc2nc(-c3ccccc3)nc3ccccc23)c(OC)c1 | ? | 20.6µM | - | - | -
O=C(NCCc1cccnc1)c1cc(COc2ccc(F)cc2F)on1 | ? | 23µM | ? | - | ?
CC1CCCN(c2c(S(=O)(=O)c3ccccc3)cnc3ccc(Cl)cc23)C1 (stereo not drawn) | - | - | . | . | .

Compound activity: PubChem BioAssay, National Center for Advancing Translational Sciences (NCATS)
